Screening data (PubChem BioAssay)
Shown are actives, neighbours in structure and some others; about 19% of the full set was active somewhere.
Gal4-VP16 FLuc: Gal4-VP16 reporter inhibition counter-screen; Drosophila S2 Gal4-VP16 UAS-luciferase, luminescence, 20 h; Potency, µM (titrated, usually from 53.6 µM), hits mostly inhibitors; AID 2546; 310,000 tested, 3.5% active;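 note: Gal4-VP16 expression switched on by copper sulfate through the metallothionein promoter; nearly all actives have a fitted effect of over 50% in size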
DT40 TDP1 no CPT: qHTS for Inhibitors of human tyrosyl-DNA phosphodiesterase 1 (TDP1): qHTS in cells in absence of CPT; Potency, µM (series often up to 46.2 µM), hits mostly inhibitors; AID 686978, 2013; DT40 Tdp1-/- hTDP1 cells, no CPT, ATP luminescence, 48 h; 420,000 tested, 15% active; note: nearly all actives have a fitted effect of over 55% in size
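Chicken DT40 Tdp1-/- cells complemented with human TDP1, screened without camptothecin (DMSO vehicle only), 400 cells/well. Compounds pin-transferred, cells incubated at 37 °C for at least 48 hr. Growth read as ATP-dependent luminescence (CellTiter-Glo, 30 min at RT).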
TDP1 block: blocks human tyrosyl-DNA phosphodiesterase 1 | Potency, µM (doses to about 130 µM), usual class: inhibitors | AID 485290 | recombinant TDP1, AlphaScreen DNA substrate cleavage | 350,000 tested, 0.28% active; note: nearly all actives have a fitted effect of over 40% in size
Target sequence (Q9NUW8 whole entry, looked up): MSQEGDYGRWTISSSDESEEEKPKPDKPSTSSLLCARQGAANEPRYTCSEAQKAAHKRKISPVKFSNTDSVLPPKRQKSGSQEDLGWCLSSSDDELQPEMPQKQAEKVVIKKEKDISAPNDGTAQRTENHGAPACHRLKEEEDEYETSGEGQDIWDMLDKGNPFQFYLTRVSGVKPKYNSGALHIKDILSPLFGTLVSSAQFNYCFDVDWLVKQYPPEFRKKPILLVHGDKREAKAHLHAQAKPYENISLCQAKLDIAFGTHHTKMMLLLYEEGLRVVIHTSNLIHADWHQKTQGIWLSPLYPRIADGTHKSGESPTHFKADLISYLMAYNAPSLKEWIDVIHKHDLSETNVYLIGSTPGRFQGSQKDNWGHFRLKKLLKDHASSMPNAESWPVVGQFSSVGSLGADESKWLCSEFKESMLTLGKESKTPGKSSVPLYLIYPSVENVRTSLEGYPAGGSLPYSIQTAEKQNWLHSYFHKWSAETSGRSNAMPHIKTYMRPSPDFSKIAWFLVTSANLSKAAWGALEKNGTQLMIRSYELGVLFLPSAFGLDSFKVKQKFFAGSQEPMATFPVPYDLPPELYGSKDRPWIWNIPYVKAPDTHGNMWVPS
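Recombinant E. coli-expressed Tdp1 (1 nM) preincubated with compound 15 min at RT, then 5'-biotin/3'-phosphotyrosine-FITC DNA substrate (15 nM) added for 5 min. AlphaScreen beads (10 ug/ml) added, 10 min RT; tyrosine-FITC cleavage read as signal loss.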
RORg inh: inhibitors of mouse ROR gamma transcriptional activity. P51450. Drosophila S2 Gal4-RORgamma UAS-luciferase reporter, 20 h. Potency, µM (doses to about 53.6 µM), actives largely listed as inhibitors. 310,000 tested, 5.4% active; note: nearly all actives have a fitted effect of over 60% in size
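Drosophila S2 cells stably expressing Gal4-DBD/mouse RORγ fusion under metallothionein promoter plus UAS-luciferase; compound 1 h, then 700 uM CuSO4 induction for 20 h at ambient temperature; inhibition read as reduced luminescence.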
DT40 TDP1 CPT: growth inhibition of DT40 Tdp1-/-;hTDP1 cells with camptothecin (screen for TDP1 inhibitors); AID 686979; 420,000 tested, 12% active; Potency, µM (series often up to 46.2 µM), most hits filed as inhibitors; chicken DT40 Tdp1-/-;hTDP1 cells + 20 nM CPT, ATP luminescence, 48 h; note: nearly all actives have a fitted effect of over 55% in size
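Cell growth measured by CellTiter-Glo luminescence after a minimum 48 h, 37 C compound exposure with 20 nM CPT in Tdp1-knockout DT40 cells stably expressing hTDP1, seeded 400/well; qHTS titration format.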
A number is an active result; 0 = inactive; ? = inconclusive; - = no result shown; [ ] = another dose, or the depositor's remark. Calls come from the whole dose curve; as a rule, active = well fitted curve in the direction sought with a large enough effect; inconclusive = small, poorly fitted or top-dose-only effect, or another doubt; inactive = no such curve, though single readings can be large; an effect the other way counts as inactive or inconclusive.

SMILES	Gal4-VP16 FLuc	DT40 TDP1 no CPT	TDP1 block	RORg inh	DT40 TDP1 CPT
CCOC(=O)C[n+]1c(C)csc1C	0	0	0	0	0
CC(=O)c1c(C)[nH]c(C(=O)COC(=O)c2ccc(C)s2)c1C	-	?	0	-	0
CN(C(=O)c1ccc(NC(=O)C2CCCN(C(=O)OC(C)(C)C)C2)cc1)C1CCC1 (configuration not stated)	-	16.4µM	0	-	?
OC(c1cccs1)c1nccc2ccccc12 (configuration not stated)	0	0	0	0	0
N#Cc1cc(C(=O)c2cc(F)ccc2O)cn(Cc2ccccc2)c1=O	0[10 µM]	?	0	?	0
Cc1cc2ccccn2c1C(=O)c1ccc(NN)c([N+](=O)[O-])c1	?	?	0	0	16µM
O=C(COC(=O)CC1CC2CCC1C2)Nc1ccc(Cl)c(S(=O)(=O)N2CCOCC2)c1 (configuration not stated)	-	?	0	-	16µM
COc1ccc(N2CCN(c3cc(C)nc4ccc(OC)cc34)CC2)cc1	0	23µM	0	0	15µM
CCCNC(=O)c1cc(-c2ccccc2)c(N2CCCCC2)s1	0	?	-	0	?
COc1ccc2c(c1)cc(C(=O)N/N=C/c1c(O)c(C(=O)O)cc3ccccc13)n2C	17.8µM	0	-	11.2µM	0
CC1CCCCC12NC(=O)N(CC(=O)Nc1ccc(Cl)c(S(=O)(=O)N3CCOCC3)c1)C2=O (configuration not stated)	-	18.4µM	0	-	?
COC(=O)c1ccc(CNC(=O)C(Cc2ccccc2)NC(=O)c2ccccc2)cc1 (configuration not stated)	-	?	-	-	0
CC(C)CCC1CC(CSC(=N)N)OC1=O (configuration not stated)	0	23.1µM	0	0	?
CC(C)Cn1c(=O)c2ccccc2n2c(CCC(=O)NC3CCN(Cc4ccccc4)CC3)nnc12	0	0	0	0	0
COc1cc(C=C2CCCC(=Cc3ccc(OCC4CO4)c(OC)c3)C2=O)ccc1OCC1CO1 (configuration not stated)	-	3.66µM	-	-	5.8µM
COc1ccccc1NS(=O)(=O)c1cc([N+](=O)[O-])ccc1N/N=C/c1c[nH]c2ccccc12	?	?	0	0	?
Cc1ccc(NC(=O)C2CCC2)cc1S(=O)(=O)N1CCCCCC1	-	26µM	0[0.505 µM]	-	?
Cc1cc(C)cc(NC(=O)CSc2nnc(Cc3cccn3C)n2-c2ccc(F)cc2)c1	11µM	0	0	?	0
O=C(NCc1cccnc1)Nc1ccc(Br)cc1Cl	0	0	0	0	0
O=C(CNC(=O)c1ccco1)Nc1ccc(Br)cc1	0	0	-	0	0
CCN1C(=O)[C@@H]2Cc3c([nH]c4ccccc34)C(c3cc(OC)c(OC)c(OC)c3)N2C1=S (some centres not stated)	0	?	-	0	?
Cn1cccc1C(=S)N=P(C1CCCCC1)(N1CCOCC1)N1CCOCC1	0	0	0	0	0
Cc1nc(C(F)(F)F)ccc1C(=O)N1CCC1(C)C(=O)NS(=O)(=O)c1ccc2c(c1)CCO2 (configuration not stated)	-	0	-	-	0
COc1ccc(S(=O)(=O)N2CCOCC2)cc1NC(=O)Cc1ccsc1	-	0	0	-	0
CCCNS(=O)(=O)c1cc(-c2nn3c(C)nnc3c3ccccc23)ccc1C	-	18µM	0	-	?
COc1ccccc1N1CCN(C(=O)CCCCn2c(=O)[nH]c3ccsc3c2=O)CC1	0	16.4µM	0	0	?
CCCSc1ncnc2c1c(-c1ccccc1)cn2-c1ccccc1OC	-	21µM	0	-	?
O=C(Nc1cc(Cl)cc(Cl)c1)c1cc(S(=O)(=O)N2CCC3(CC2)OCCO3)ccc1F	-	?	0	-	21µM
Cc1ccc(NCc2nnc(SCC(=O)Nc3ncc(C)s3)n2CC2CCCO2)c(C)c1 (configuration not stated)	0	?	0	0	0
